Mcl1-Bid inh: Mcl-1/Bid interaction inhibition | Q07820 | inhibition, % at 21.7 µM | 0.97% of 220,000 active | TR-FRET Mcl-1/Bid-Dy647 peptide binding, 1536-well | AID 1021;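 active means compounds that cut the binding signal by more than half at the single screening dose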;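 further: His-tagged Mcl-1 with europium anti-His antibody binding Bid BH3 peptide; 0% = Mcl-1 plus peptide wells and 100% = peptide-only wells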
Target sequence (Q07820 whole entry, looked up): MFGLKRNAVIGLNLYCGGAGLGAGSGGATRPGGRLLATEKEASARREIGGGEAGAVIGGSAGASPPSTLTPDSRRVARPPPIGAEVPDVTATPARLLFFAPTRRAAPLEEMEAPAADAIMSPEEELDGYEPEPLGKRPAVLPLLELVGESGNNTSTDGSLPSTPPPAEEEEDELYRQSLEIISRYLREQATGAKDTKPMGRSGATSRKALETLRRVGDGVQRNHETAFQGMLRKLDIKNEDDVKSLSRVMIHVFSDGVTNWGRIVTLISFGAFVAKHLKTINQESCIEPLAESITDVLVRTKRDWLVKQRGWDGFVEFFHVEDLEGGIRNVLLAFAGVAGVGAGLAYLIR
NOD2 RIPK2 PPI: NOD2-RIPK2 protein interaction inhibition; O43353; CHO BLA complementation NOD2-RIPK2, CCF4 ratio; inhibition, % at 4.98 µM; 0.38% of 360,000 active; AID 624267; in the data active means inhibition above about 21%;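 further: 0% = vehicle only and 100% = reference blocker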
Mcl1 Noxa PPI: disrupts binding of human Mcl-1 to Noxa peptide | inhibition, % at 21.7 µM | 1.5% of 220,000 active | Q07820 | AID 1022 | TR-FRET Mcl-1/Noxa peptide binding, 2 h;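 active means compounds that cut the protein-peptide binding signal by more than 50% relative to plate controls in a single-dose test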;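 further: His-tagged Mcl-1 with rhodamine Noxa BH3 peptide and terbium anti-His antibody; 0% = Mcl-1 plus Noxa peptide wells and 100% = peptide-only wells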
TLR9-MyD88 inh: inhibitors of human TLR9-MyD88 binding; CHO BLA complementation TLR9-MyD88, CCF4 FRET ratio; inhibition, % at 4.98 µM; 0.21% of 340,000 active; AID 504734;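 active means inhibition above the mean over all tested compounds plus 3 SD, cut at about 21% in these data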;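 further: 0% = DMSO only wells and 100% = clavulanate BLA inhibitor control wells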
Mcl-1 Bim block: inhibitors of Bim-Mcl-1 interaction, human; Q07820; Bead-based flow cytometry, Bim peptide-Mcl-1 binding; inhibition, % at 10 µM; 0.1% of 190,000 active; AID 1009; in the data active means inhibition above about 40%;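 further: 0% = no compound tracer wells and 100% = peptide blocker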
TLR4 MyD88 comp: blocks binding of human TLR4 to MyD88; HeLa CL3-4 TLR4/MyD88 BLA complementation, FRET ratio; O00206+Q99836; inhibition, % at 8.4 µM; 0.18% of 200,000 active; in the data active means inhibition above about 25%;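 further: 0% = vehicle and 100% = reference inhibitor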
NOD2 RIPK2 conf: confirmation of human NOD2-RIPK2 interaction inhibitors; CHO cells, NOD2-RIPK2 BLA complementation, CCF4 FRET; AID 624370; inhibition, % at 4.98 µM; shares compounds with NOD2 RIPK2 PPI; 70% of 1,200 active;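 active means mean inhibition across replicates above a set limit taken from the earlier primary screen, cut at about 21% in these data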;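 further: 0% = DMSO-only wells and the high end = clavulanate BLA-blocked wells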
NOD2 BLA counter: hits BLA reporter in NOD2-RIPK2 inhibitor counterscreen; shares compounds with NOD2 RIPK2 PPI; CHO BLA reporter, CCF4 FRET ratio; inhibition, % at 4.98 µM; 57% of 1,200 active;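 active means mean inhibition above the low-control mean inhibition plus three low-control SD, cut at about 11% in these data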;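 further: 0% = DMSO only wells and 100% = clavulanate high control wells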
Starred values were filed as active, the others as inactive; x = not tested or not shown. Most compounds without a hit are left out; they make up all but 1.8% or so of the library.

SMILES | Mcl1-Bid inh | NOD2 RIPK2 PPI | Mcl1 Noxa PPI | TLR9-MyD88 inh | Mcl-1 Bim block | TLR4 MyD88 comp | NOD2 RIPK2 conf | NOD2 BLA counter
Nn1c(SCC(=O)NCCN2C(=O)CSC2=O)nnc1-c1ccc(OC(F)F)cc1 | x | 2 | x | -17 | x | x | x | x
COc1ccc(C2(NC(C)=O)CCN(C(=O)CCC(=O)O)CC2)cc1 | 3 | 9 | 14 | -5 | 1 | 4 | x | x
O=c1[nH]c(CN2CCN(c3ccccc3O)CC2)nc2scc(-c3ccccc3Cl)c12 | -21 | -3 | 14 | 2 | x | x | x | x
COc1ccc(OC)c2sc(N(CCCN(C)C)C(=O)CCS(=O)(=O)c3ccccc3)nc12 | x | 41* | x | 16 | x | x | 54* | 5
C=CCN1C(=O)/C(=C2/Sc3ccccc3N2CC)SC1=S | x | 1 | x | -9 | x | x | x | x
c1cncc(-c2cn(C[C@H]3CC[C@H](Cn4cc(-c5cccnc5)nn4)O3)nn2)c1 | x | 0 | x | -1 | x | x | x | x
CC(=O)Nc1cccc(-c2ccnc3c2CC(C(=O)Nc2ccc(Cl)cc2)O3)c1 (stereo not drawn) | x | 5 | x | x | x | x | x | x
Cc1cc(C)cc(C(=O)OCC(=O)Nc2ncccn2)c1 | x | 4 | x | 2 | x | x | x | x
O=C(CCNS(=O)(=O)c1c(Cl)cccc1Cl)OCC(=O)c1ccccc1 | -24 | 67* | 17 | 0 | -3 | -4 | 7 | -3
O=C1C(O)=CC(=C(c2ccccc2)c2ccccc2)c2ccccc21 | x | 34* | x | 9 | x | x | 1 | -3
O=[N+]([O-])c1ccc(N/N=C/c2ccccc2)c(F)c1 | 12 | 24* | 26 | 17 | -2 | 17 | 27* | 30*
Cc1ccc(C2C=C(c3ccccc3OC(F)F)Nc3ncnn32)cc1 (stereo not drawn) | -17 | 30* | 9 | 16 | -1 | 17 | 27* | 31*
Cc1ccc(S(=O)(=O)SCCCSS(=O)(=O)c2ccc(C)cc2)cc1 | x | 36* | x | 2 | x | x | 43* | 2
c1ccc(N2CCN(c3nc(-c4cccs4)nc4ccccc34)CC2)cc1 | -9 | -1 | 0 | 5 | 5 | 5 | x | x
O=[N+]([O-])c1ccc(-c2cnc(SC(c3ccccc3)c3ccccc3)[nH]2)cc1 | -51 | 44* | 12 | 14 | -2 | 9 | 19 | 26*
OCCCNc1ncnc2c1ncn2[C@H]1CN(Cc2ccc3c(c2)OCO3)C[C@@H](CO)O1 | x | -5 | x | x | x | x | x | x
O=[N+]([O-])c1ccc(S(=O)(=O)c2ccccc2)nc1 | x | 78* | x | 3 | x | x | 54* | 13*
CCCCCNC(=O)C(c1ccc(OC)cc1)n1c(=O)c(-c2cc3ccccc3[nH]2)nc2ccccc21 (stereo not drawn) | x | 44* | x | x | x | x | 39* | 62*
CC(C)NC(=O)c1cc(-c2cccs2)nc2ccccc12 | x | -11 | x | 7 | x | x | x | x
COc1cccc(CN2CCNC(=O)C2CC(=O)NCCCn2ccnc2)c1 (stereo not drawn) | -20 | 3 | -23 | 5 | x | x | x | x
COc1cc2ccc(=O)oc2cc1O | x | 30* | x | -9 | x | x | 21 | 39*
CC1C=CC(C)C(C(=O)c2ccccc2)C1C(=O)c1ccccc1 (stereo not drawn) | x | 30* | x | 3 | x | x | -7 | 0
Nc1ccc(-c2nc3ccc(N)cc3[nH]2)cc1 | -42 | -1 | 31 | 4 | 10 | -23 | x | x
CCn1c(CNC(=O)c2cccnc2)cc2ccccc21 | x | 0 | x | -8 | x | x | x | x
Cc1cccc(N=Cc2cc3c(cc2[N+](=O)[O-])OCO3)c1 | -80 | 0 | -3 | -1 | 0 | -10 | x | x
SMILES | Mcl1-Bid inh | NOD2 RIPK2 PPI | Mcl1 Noxa PPI | TLR9-MyD88 inh | Mcl-1 Bim block | TLR4 MyD88 comp | NOD2 RIPK2 conf | NOD2 BLA counter
CCCCCNC(=O)C(c1ccnc2ccccc12)n1c(=O)c(-c2cc3ccccc3[nH]2)nc2ccccc21 (stereo not drawn) | x | 51* | x | x | x | x | 46* | 67*
CC(=O)Nc1ccc(-c2ccnc3c2CC(C)(C(=O)Nc2ccc(Cl)cc2)O3)cc1 (stereo not drawn) | x | 21* | x | x | x | x | 10 | 0
Cc1[nH]n(-c2ccccc2)c(=O)c1C=Nc1cccc2cccnc12 | -56 | 32* | -1 | 19 | 0 | 12 | 35* | 32*
COc1ccc(C(CNC(=O)c2cccc(S(=O)(=O)N3CCc4ccccc43)c2)N(C)C)cc1 (stereo not drawn) | x | 2 | x | -9 | x | x | x | x
O=[N+]([O-])c1cc(Cc2ccccc2)cc(C=Nc2ccc(N3CCOCC3)cc2)c1O | -17 | -2 | 28 | 1 | 2 | 9 | x | x
COc1ccc(N2CCC(CNC(=S)Nc3c(C)cc(C)cc3C)C2)cc1 (stereo not drawn) | -80 | -8 | 5 | 4 | x | x | x | x
COc1ccc(OCC(=O)NC2CC(C)(C)NC(C)(C)C2)cc1 | -29 | 3 | 11 | -3 | -1 | -8 | x | x
COc1ccc(-c2cc(-c3cccs3)nc3sc(C#N)c(N)c23)cc1 | -40 | 45* | 24 | 13 | 3 | 17 | 51* | 69*
O=C(CSc1nnc(CNC(=O)c2c(F)cccc2Cl)o1)Nc1ccccc1 | 5 | -3 | 12 | -11 | 4 | 6 | x | x
Cc1cc(NC(=O)CSc2nnc(C(F)(F)F)n2C)no1 | x | -4 | x | 6 | x | x | x | x
N#Cc1sc2nc(C3CC3)cc(-c3ccc(Cl)cc3)c2c1N | -5 | 28* | 17 | 14 | -3 | 13 | 19 | 25*
CC(=O)OC[C@]12CC[C@H]3[C@@](C)(CC[C@H]4C(C)(C)CCC[C@]34C)[C@@H]1CC(C1=CC(=O)OC1O)O2 (stereo partly drawn) | x | 46* | x | x | x | x | 49* | 21*
O=C1C(=C(I)I)c2ccccc2-c2ccccc21 | x | 68* | x | 14 | x | x | 84* | 7
CCCC(=O)N1CC(=O)Nc2ccc(Br)cc2C1c1ccc(F)cc1 (stereo not drawn) | x | -9 | x | -11 | x | x | x | x
COc1ccc(/C=C2\CN(Cc3ccccc3)C/C(=C\c3ccc(OC)c(O)c3)C2=O)cc1O | x | 26* | x | 10 | x | x | 27* | 5
O=C(C(Br)=Cc1ccccc1)c1ccccc1 | x | 33* | x | 3 | x | x | 65* | 22*
COc1ccc(OC)c2c1C(=O)c1ccccc1C2=O | -20 | x | 15 | x | 1 | 16 | x | x
Cc1nnc(NC(=O)C(C)Sc2nnc(CNC(=O)c3ccccc3F)n2C)s1 (stereo not drawn) | x | -10 | x | -7 | x | x | x | x
COc1ccc(C(C)=O)cc1COC(=O)c1c(C)noc1C | 2 | -1 | 21 | -4 | 0 | 3 | x | x
O=C(Nc1ccc(F)cc1)Nc1ccc([N+](=O)[O-])cn1 | 7 | -2 | 15 | -10 | -4 | -12 | x | x
COc1ccc(C(CNC(=O)c2cccc(S(=O)(=O)Nc3cccc(C)c3)c2)N2CCOCC2)cc1 (stereo not drawn) | x | 0 | x | 0 | x | x | x | x

High-throughput results (PubChem BioAssay)
